Results: PubChem BioAssay (NCATS)
A number with no mark means an inactive call. Inconclusive results are not listed. This is one part of the list. Where a call stands in place of a potency, no number is given. The source made the active and inactive calls. Unless noted, calls come from the whole dose curve; as a rule, active = well fitted curve in the direction sought with a large enough effect; inconclusive = small, poorly fitted or top-dose-only effect, or another doubt; inactive = no such curve, though single readings can be large; an effect the other way counts as inactive or inconclusive.

Tests used:
[1] = molecular target: Rap guanine nucleotide exchange factor 3 (Homo sapiens) (UniProt O95398); experiment: Confirmatory qHTS for antagonist of cAMP-regulated guanine nucleotide exchange factor 3 (EPAC1) (AID 1645880); note: nearly all actives have a fitted effect of over 55% in size; note: potency is the fitted concentration of half-maximal effect
Method in brief: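 Nucleotide exchange uses 100 nM EPAC1, 250 nM RAP1B-BODIPY-GDP and 50 uM GDP, with compounds in a concentration-titration series. After 5 min at room temperature, fluorescence (480 nm ex/540 nm em) is read every 5 min for 30 min. Data are normalized to control ATA and DMSO.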

[2] = molecular target: Rap guanine nucleotide exchange factor 3 (Homo sapiens) (UniProt O95398); experiment: Confirmatory qHTS for agonist of cAMP-regulated guanine nucleotide exchange factor 3 (EPAC1) (AID 1645881); note: nearly all actives have a fitted effect of over 75% in size; note: potency is the fitted concentration of half-maximal effect;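 for activation: EPAC1 catalysed release of BODIPY-GDP from Rap1B seen as fluorescence loss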
[3] = molecular target: Rap guanine nucleotide exchange factor 4 (Homo sapiens) (UniProt Q8WZA2); experiment: Confirmatory qHTS for agonist of cAMP-regulated guanine nucleotide exchange factor 4 (EPAC2) (AID 1645884);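 note: nucleotide exchange releases bodipy-GDP from Rap1 and this lowers its fluorescence; nearly all actives have a fitted effect of over 65% in size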; note: potency is the fitted concentration of half-maximal effect
[4] = molecular target: Rap guanine nucleotide exchange factor 3 (Homo sapiens) (UniProt O95398); experiment: Counterscreen qHTS for antagonist of cAMP-regulated guanine nucleotide exchange factor 3 (EPAC1) (AID 1645888);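 note: fluorescence loss as bound BODIPY-GDP is released from Rap1B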
Method in brief: (§1)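 Measured: fluorescence of BODIPY-GDP bound to Rap1B, which falls as exchange proceeds. Conditions include 50 uM competing GDP, 5 and 30 min reads, and a later cAMP challenge for antagonist detection.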

[5] = molecular target: Rap guanine nucleotide exchange factor 4 (Homo sapiens) (UniProt Q8WZA2); experiment: Confirmatory qHTS for antagonist of cAMP-regulated guanine nucleotide exchange factor 4 (EPAC2) (AID 1645885); note: nearly all actives have a fitted effect of over 25% in size; note: potency is the fitted concentration of half-maximal effect
[6] = molecular target: Rap guanine nucleotide exchange factor 3 (Homo sapiens) (UniProt O95398); experiment: Counterscreen qHTS for agonist of cAMP-regulated guanine nucleotide exchange factor 3 (EPAC1) (AID 1645889); note: nearly all actives have a fitted effect of over 40% in size; note: potency is the fitted concentration of half-maximal effect
Method in brief: as §1

[7] = molecular target: Glucocorticoid receptor (Homo sapiens) (UniProt P04150); experiment: GR-GFP Redistribution (AID 450;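 active = compounds whose dose series gives a full or clear partial fitted curve of increased nuclear translocation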; note: potency is the fitted concentration of half-maximal effect); conditions: U2OS GR-GFP nuclear translocation, laser cytometry, 2 h
[8] = molecular target: Glucocorticoid receptor (Homo sapiens) (UniProt P04150); experiment: GR-EFC Redistribution (AID 451; calls by dose curve; note: potency is the fitted concentration of half-maximal effect); conditions: CHO-K1 GR-EFC translocation, beta-gal luminescence, 2 h
Method in brief: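 CHO-K1 cells stably expressing nuclear-localized β-gal enzyme acceptor and GR fused C-terminally to the enzyme donor fragment; ligand-driven nuclear translocation restores β-gal by complementation. Compounds titrated up to 46 uM final, 2 h at 37 °C; luminescence read.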

[9] = molecular target: Mitogen-activated protein kinase 10 (Mus musculus) (UniProt Q61831); experiment: JNK3 AlphaScreen Assay (AID 530; active = well fitted curve in either direction with a large enough effect, not every such curve was filed as active;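 note: kinase came from lysate of stimulated human HepG2 cells; signal reports phosphorylation of biotinylated GST-cJun 1-79 at Ser73 with 10 µM ATP; series mostly up to about 57 µM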)
Method in brief: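 JNK3 came from HepG2 lysates pre-activated with IL-1beta and TNF-alpha and phosphorylated biotinylated GST-cJun (1-79) at 10 uM ATP, pH 7.6, room temperature. Compounds were titrated. AlphaScreen signal used anti-phospho-cJun (Ser73) antibody.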

[10] = molecular target: Cytochrome P450 2C9 (Homo sapiens) (UniProt P11712); experiment: qHTS Assay for Inhibitors and Substrates of Cytochrome P450 2C9 (AID 883); note: potency is the fitted concentration of half-maximal effect; nearly all actives have a fitted effect of over 60% in size
Method in brief: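 A luminogenic readout tracked human CYP2C9 (10nM) converting deoxyluciferin (100uM, at KM) in 25mM KPO4 during 60 min at 37C with regenerated NADPH. Values normalized to 57uM sulphaphenazole as complete inhibition.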

[11] = molecular target: Cytochrome P450 3A4 (Homo sapiens) (UniProt P08684); experiment: qHTS Assay for Inhibitors and Substrates of Cytochrome P450 3A4 (AID 884); note: potency is the fitted concentration of half-maximal effect; nearly all actives have a fitted effect of over 50% in size
Method in brief: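 20 nM human CYP3A4 with 25 uM Luciferin-PPXE (at KM) in 200 mM KPO4, preincubated 10 min with compound; NADPH regeneration started a 60 min RT reaction. Luciferin detected by luminescence, normalized to 57 uM ketoconazole as full inhibition.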

[12] = molecular target: Cytochrome P450 3A4 (Homo sapiens) (UniProt P08684); experiment: qHTS Assay for Activators of Cytochrome P450 3A4 (AID 885); note: nearly all actives have a fitted effect of over 65% in size
Method in brief: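 Signal was normalized against complete inhibition by 57 uM ketoconazole. The reaction used 20nM CYP3A4 with 25uM Luciferin-PPXE, 10-min compound preincubation and a 60-min NADPH-supported step at RT.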

[13] = molecular target: DNA dC->dU-editing enzyme APOBEC-3G (Homo sapiens) (UniProt Q9HC16); experiment: qHTS for inhibitors of Vif-A3G interactions: Validation (AID 588379)
Method in brief: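 HeLa cells stably expressing Vif and A3G-eYFP, 700 cells/well, incubated overnight at 37 deg C, then exposed to compound overnight at 37 deg C. Inhibition of Vif-mediated degradation read as increased yellow fluorescence (Ex 488/Em 500-530) by laser-scanning cytometry.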

[14] = molecular target: Tumor susceptibility gene 101 protein (Homo sapiens) (UniProt Q99816); experiment: qHTS Assay for Iinhibitors of HIV-1 Budding by Blocking the Interaction of PTAP/TSG101: Hit Validation (AID 651600); note: potency is the fitted concentration of half-maximal effect; nearly all actives have a fitted effect of over 70% in size
Method in brief: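 Fluorescence polarization binding assay: Tsg101 binding domain (10 uM final) pre-dispensed with compounds, then FITC-labeled PTAP-motif peptide (50 nM final) added; 20 min at r.t. in HEPES pH 7.5 buffer with NaCl, Tween 20, EDTA, TCEP.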

[15] = molecular target: Vitamin D3 receptor (Homo sapiens) (UniProt P11473); experiment: qHTS for Inhibitors of the vitamin D receptor (VDR): Hit Validation using a Beta-Lactamase Assay (AID 602202)
Method in brief: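 Stably transfected HEK293 cells express a VDR–GAL4 DNA-binding-domain fusion driving a UAS beta-lactamase reporter, stimulated by agonist LG190178. Compounds were added 4 h after plating and incubated 18 h. A FRET beta-lactam substrate was then added for 2 h and cleaved substrate emission read at 447 nm.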

[16] = qHTS for Inhibitors of the vitamin D receptor (VDR): Hit Validation using a Cytotoxicity Assay (AID 602204); note: nearly all actives have a fitted effect of over 75% in size
Method in brief: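 Cytotoxicity counterscreen measuring cellular ATP by CellTiter-Glo luminescence. Cells (20,000/well) plated 4 hours before compound addition, then exposed for 18 hours. Cycloheximide at high concentration as positive control, DMSO as negative.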

[17] = molecular target: Phosphoglycerate kinase, glycosomal (Trypanosoma brucei brucei) (UniProt P07378); experiment: qHTS for inhibitors of Phosphogylcerate Kinase: Hit Validation Screen (AID 686980); conditions: TbPGK coupled GAPDH assay, Kinase-Glo luminescence; note: potency is the fitted concentration of half-maximal effect; nearly all actives have a fitted effect of over 65% in size
Method in brief: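 Luminescent ATP detection (Kinase-Glo Plus) follows a 60-minute room-temperature incubation, with wells lacking PGK as controls. Buffer: 100 mM TEA (pH 7.6), 5 mM MgCl2, 0.01% Tween-20. Coupling enzyme GAPDH (100 nM final) supplies unstable 1,3-BPG in-well.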

[18] = molecular target: DNA polymerase iota (Homo sapiens) (UniProt Q9UNA4); experiment: qHTS for Inhibitors of Polymerase Iota: Confirmatory Assay for Cherry-picked Compounds (AID 720496); conditions: Pol iota primer extension, TAMRA/BHQ fluorescence; note: potency is the fitted concentration of half-maximal effect
Method in brief: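 Step 1: 10 nM Pol iota with compound, 15 min, room temperature. Step 2: 50 nM final quenched DNA substrate added. Step 3: fluorescence (ex 525, em 598 nm) read at 0 and after 10 min.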

[19] = molecular target: Bifunctional 3'-5' exonuclease/ATP-dependent helicase WRN (Homo sapiens) (UniProt Q14191); experiment: qHTS for Inhibitors of WRN Helicase: Confirmatory Assay for Cherry-picked Compounds. (AID 720497); conditions: WRN helicase DNA unwinding, fluorescence kinetic; note: potency is the fitted concentration of half-maximal effect; nearly all actives have a fitted effect of over 65% in size
Method in brief: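 WRN at 20 nM final was preincubated with compound for 15 min at room temperature; the reaction was started with 100 nM forked duplex oligonucleotide and 2 mM ATP (final). Red fluorescence (ex 525/em 598 nm) was read kinetically, with inhibition normalized to enzyme-only and buffer-only wells.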

[20] = molecular target: Flap endonuclease 1 (Homo sapiens) (UniProt P39748); experiment: qHTS Assay for the Inhibitors of FEN1: Confirmatory Assay for Cherry-picked Compounds (AID 720498); conditions: FEN1 flap cleavage, TAMRA/BHQ2 fluorogenic DNA substrate; note: potency is the fitted concentration of half-maximal effect; nearly all actives have a fitted effect of over 60% in size
Method in brief: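 FEN1 at 10 nM was preincubated with compound for 15 min at room temperature, then 50 nM (final) double-flap DNA substrate was added. TAMRA fluorescence released from the BHQ-2-quenched flap was read at 0 and 15 min (ex 525/em 598 nm).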

[21] = qHTS for Inhibitors of WRN Helicase: Thiazole Orange DNA Binding Counterscreen (AID 720499); conditions: thiazole orange DNA binding displacement, fluorescence;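 note: drop in dye fluorescence marks compound binding to DNA; potency is the fitted concentration of half-maximal effect; nearly all actives have a fitted effect of over 60% in size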
Method in brief: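 Compounds were pin-transferred into 50 nM unlabeled DNA premixed with 100 nM thiazole orange. After 15 min at room temperature, fluorescence (ex 480 nm, em 530 nm) was read; loss of signal flags dye displacement from nonspecific DNA binders.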

[22] = molecular target: DNA polymerase kappa (Homo sapiens) (UniProt Q9UBT6); experiment: qHTS for Inhibitors of Polymerase Kappa: Confirmatory Assay for Cherry-picked Compounds (AID 720501); conditions: purified Pol-kappa, fluorescent strand-displacement substrate; note: potency is the fitted concentration of half-maximal effect
Method in brief: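 Human Pol-kappa, dispensed at 10 nM, was preincubated with compounds for 15 min at room temperature. Reactions were started with primer/template substrate (50 nM final) carrying a TAMRA reporter strand and BHQ-2-quenched template, and fluorescence (ex 525/em 598 nm) was read at 0 and 10 min.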

[23] = molecular target: DNA polymerase eta (Homo sapiens) (UniProt Q9Y253); experiment: qHTS for Inhibitors of Polymerase Eta: Confirmatory Assay for Cherry-picked Compounds (AID 720502); conditions: Pol eta primer extension, TAMRA/BHQ fluorescence, 10 min; note: potency is the fitted concentration of half-maximal effect
Method in brief: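 Human Pol eta at 10 nM was preincubated with compound for 15 min at room temperature. Reaction was started with TAMRA/BHQ-2-labelled primer-template substrate (50 nM final), with fluorescence read at 0 and 10 min (ex 525, em 598 nm).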

[24] = molecular target: RecQ-like DNA helicase BLM (Homo sapiens) (UniProt P54132); experiment: qHTS for Inhibitors of WRN Helicase: BLM Helicase Counterscreen for WRN Inhibitors (AID 720503); conditions: Recombinant BLM helicase DNA unwinding, red fluorescence; note: potency is the fitted concentration of half-maximal effect; nearly all actives have a fitted effect of over 60% in size
Method in brief: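 Reactions were started with 100 nM DNA substrate and 2 mM ATP (final) after compound and 1 nM BLM stood 15 min at room temperature in Tris-HCl pH 8.0 buffer with NaCl, MgCl2, DTT and Tween-20. Two red-fluorescence reads 15 min apart were normalized against DMSO and no-enzyme wells.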

Sequence of Rap guanine nucleotide exchange factor 4 (Homo sapiens) (Q8WZA2 whole entry, looked up): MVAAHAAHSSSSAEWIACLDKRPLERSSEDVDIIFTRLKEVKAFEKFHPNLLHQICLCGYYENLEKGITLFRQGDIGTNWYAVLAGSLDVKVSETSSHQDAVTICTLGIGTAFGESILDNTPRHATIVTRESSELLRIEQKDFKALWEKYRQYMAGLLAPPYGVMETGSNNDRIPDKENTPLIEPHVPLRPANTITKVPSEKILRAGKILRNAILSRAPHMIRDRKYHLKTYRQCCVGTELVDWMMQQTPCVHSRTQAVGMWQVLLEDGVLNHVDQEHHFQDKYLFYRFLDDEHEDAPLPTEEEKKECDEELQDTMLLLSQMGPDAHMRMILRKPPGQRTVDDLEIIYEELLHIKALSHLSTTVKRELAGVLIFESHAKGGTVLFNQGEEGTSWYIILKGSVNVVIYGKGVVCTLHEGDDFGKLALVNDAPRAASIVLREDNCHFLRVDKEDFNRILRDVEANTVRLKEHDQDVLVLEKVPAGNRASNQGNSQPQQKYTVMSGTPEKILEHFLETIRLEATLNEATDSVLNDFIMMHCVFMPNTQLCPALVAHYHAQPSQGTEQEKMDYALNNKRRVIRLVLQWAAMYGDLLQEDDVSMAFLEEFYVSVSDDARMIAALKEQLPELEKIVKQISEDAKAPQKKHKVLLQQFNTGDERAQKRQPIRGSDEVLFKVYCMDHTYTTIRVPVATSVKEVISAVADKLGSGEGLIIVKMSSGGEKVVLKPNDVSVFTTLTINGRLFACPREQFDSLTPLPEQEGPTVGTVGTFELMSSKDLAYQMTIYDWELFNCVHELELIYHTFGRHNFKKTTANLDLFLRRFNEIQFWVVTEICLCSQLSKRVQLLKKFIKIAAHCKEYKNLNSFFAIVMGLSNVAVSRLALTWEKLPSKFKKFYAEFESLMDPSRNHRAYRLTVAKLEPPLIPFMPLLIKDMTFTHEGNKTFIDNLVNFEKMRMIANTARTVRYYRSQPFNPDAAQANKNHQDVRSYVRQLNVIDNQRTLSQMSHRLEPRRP
Sequence of Rap guanine nucleotide exchange factor 3 (Homo sapiens) (O95398 whole entry, looked up): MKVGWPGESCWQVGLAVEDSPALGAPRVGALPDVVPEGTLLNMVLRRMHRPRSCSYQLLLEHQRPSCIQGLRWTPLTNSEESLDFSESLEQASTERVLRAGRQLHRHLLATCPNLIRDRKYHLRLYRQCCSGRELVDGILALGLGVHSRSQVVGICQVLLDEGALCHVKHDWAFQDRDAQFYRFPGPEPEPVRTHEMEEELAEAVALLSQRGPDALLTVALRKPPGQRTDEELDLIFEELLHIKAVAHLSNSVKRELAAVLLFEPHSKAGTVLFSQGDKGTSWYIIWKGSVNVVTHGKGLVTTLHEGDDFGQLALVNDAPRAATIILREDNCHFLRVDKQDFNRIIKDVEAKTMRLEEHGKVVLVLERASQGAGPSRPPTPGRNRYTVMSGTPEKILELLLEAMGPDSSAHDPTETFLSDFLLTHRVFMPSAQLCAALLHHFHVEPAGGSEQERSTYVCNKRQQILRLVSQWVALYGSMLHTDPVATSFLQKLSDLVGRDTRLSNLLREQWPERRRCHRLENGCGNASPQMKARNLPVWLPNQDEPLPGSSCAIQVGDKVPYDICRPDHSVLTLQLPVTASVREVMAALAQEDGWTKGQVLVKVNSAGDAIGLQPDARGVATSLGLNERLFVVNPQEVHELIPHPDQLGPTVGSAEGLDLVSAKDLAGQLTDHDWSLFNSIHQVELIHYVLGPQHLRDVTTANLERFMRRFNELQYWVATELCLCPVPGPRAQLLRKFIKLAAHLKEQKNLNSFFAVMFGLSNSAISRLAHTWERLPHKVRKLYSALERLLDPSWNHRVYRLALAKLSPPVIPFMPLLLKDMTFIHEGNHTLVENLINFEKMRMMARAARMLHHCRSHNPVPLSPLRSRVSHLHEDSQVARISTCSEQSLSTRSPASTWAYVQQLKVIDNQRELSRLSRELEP
Sequence of Glucocorticoid receptor (Homo sapiens) (P04150 whole entry, looked up, the tested form may be a part): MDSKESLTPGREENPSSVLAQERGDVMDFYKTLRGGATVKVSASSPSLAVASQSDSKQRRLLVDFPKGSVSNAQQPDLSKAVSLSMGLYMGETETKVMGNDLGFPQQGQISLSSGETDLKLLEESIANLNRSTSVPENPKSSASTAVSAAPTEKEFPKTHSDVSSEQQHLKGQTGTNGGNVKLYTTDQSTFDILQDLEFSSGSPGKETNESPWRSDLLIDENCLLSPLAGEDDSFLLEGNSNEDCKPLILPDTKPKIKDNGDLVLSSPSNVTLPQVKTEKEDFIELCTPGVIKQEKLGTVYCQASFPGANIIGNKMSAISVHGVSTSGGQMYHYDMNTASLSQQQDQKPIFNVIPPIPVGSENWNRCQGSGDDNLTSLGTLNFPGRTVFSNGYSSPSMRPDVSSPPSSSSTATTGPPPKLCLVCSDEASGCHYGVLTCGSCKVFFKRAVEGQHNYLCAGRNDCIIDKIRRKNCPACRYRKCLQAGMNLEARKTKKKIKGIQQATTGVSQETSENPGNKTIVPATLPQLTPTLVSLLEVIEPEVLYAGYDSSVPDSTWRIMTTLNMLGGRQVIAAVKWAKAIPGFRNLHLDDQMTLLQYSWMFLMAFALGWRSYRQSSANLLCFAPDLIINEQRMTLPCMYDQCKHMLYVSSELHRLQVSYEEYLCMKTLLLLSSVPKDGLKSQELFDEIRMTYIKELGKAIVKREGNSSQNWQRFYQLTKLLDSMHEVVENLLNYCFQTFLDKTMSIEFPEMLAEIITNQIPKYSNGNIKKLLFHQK
Sequence of Cytochrome P450 3A4 (Homo sapiens) (P08684 whole entry, looked up): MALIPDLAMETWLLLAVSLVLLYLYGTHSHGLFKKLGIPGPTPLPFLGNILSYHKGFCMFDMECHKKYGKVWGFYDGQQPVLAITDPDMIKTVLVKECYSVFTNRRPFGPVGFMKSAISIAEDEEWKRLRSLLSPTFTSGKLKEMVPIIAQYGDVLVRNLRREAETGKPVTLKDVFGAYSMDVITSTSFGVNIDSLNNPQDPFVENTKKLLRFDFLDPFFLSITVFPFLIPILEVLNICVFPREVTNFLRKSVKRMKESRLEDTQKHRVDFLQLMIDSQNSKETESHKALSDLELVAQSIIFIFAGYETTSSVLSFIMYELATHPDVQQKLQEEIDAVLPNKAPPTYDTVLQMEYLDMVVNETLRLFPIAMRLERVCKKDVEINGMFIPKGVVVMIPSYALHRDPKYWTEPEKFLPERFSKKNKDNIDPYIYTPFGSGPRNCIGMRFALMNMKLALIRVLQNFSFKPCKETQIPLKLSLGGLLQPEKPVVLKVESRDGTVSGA
Sequence of Phosphoglycerate kinase, glycosomal (Trypanosoma brucei brucei) (P07378 whole entry, looked up): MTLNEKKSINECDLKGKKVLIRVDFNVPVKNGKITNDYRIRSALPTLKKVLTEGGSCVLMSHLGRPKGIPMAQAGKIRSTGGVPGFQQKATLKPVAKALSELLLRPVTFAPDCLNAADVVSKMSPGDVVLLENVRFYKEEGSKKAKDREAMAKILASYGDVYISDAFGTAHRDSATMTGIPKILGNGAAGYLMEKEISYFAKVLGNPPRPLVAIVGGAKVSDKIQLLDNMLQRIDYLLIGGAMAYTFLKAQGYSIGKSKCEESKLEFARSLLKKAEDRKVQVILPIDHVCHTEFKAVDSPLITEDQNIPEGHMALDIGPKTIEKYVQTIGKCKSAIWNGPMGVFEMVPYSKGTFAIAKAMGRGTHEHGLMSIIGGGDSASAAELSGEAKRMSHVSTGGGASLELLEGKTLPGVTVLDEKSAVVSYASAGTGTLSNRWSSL
Sequence of Flap endonuclease 1 (Homo sapiens) (P39748 whole entry, looked up): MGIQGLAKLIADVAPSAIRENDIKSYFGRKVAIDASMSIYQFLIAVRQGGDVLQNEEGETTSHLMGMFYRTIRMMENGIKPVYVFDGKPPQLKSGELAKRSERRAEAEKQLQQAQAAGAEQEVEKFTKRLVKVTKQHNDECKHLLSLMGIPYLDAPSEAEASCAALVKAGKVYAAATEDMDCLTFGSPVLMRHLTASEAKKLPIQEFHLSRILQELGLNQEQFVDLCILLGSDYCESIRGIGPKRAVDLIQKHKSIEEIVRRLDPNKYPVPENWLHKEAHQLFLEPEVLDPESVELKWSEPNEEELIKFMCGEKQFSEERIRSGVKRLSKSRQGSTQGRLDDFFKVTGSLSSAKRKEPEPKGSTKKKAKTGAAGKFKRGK
Sequence of DNA polymerase eta (Homo sapiens) (Q9Y253 whole entry, looked up): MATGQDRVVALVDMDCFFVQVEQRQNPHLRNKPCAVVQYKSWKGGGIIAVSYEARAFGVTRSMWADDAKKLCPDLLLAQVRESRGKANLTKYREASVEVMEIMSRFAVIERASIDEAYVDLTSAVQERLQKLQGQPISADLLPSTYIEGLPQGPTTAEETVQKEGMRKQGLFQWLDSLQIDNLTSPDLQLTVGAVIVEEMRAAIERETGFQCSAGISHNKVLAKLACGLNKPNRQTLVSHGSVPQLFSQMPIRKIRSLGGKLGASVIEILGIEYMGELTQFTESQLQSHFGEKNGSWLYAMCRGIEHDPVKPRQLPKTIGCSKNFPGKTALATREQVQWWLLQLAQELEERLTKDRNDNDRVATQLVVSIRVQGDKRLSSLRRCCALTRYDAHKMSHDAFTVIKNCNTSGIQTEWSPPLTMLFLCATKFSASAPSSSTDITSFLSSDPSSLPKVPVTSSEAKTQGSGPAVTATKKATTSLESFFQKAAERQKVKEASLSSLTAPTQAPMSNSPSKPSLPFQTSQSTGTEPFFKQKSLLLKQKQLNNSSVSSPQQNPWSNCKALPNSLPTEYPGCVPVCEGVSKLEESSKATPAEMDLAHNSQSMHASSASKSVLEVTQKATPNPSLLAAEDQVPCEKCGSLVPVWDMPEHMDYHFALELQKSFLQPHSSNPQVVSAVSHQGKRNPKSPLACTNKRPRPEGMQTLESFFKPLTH

CC(C)CCn1c(=O)c(C(=O)Nc2ccccc2S(N)(=O)=O)c(O)c2ccccc21
Potency [1]: 75.7 µM (active)
Potency [2]: inactive
Potency [3]: inactive
outcome [4]: inactive

Cc1cccc(N2C(=O)NC(=O)/C(=C\c3cccn3-c3ccc(Cl)cc3)C2=O)c1
Potency [1]: 47.8 µM (active)
Potency [2]: inactive
Potency [3]: inactive
Potency [5]: inactive
Potency [6]: inactive

COc1cccc(N2C(=O)NC(=O)/C(=C\c3cn(C)c4ccccc34)C2=O)c1
Potency [1]: inactive
Potency [3]: 100 µM (active)
Potency [5]: inactive
outcome [4]: inactive

CCCCC/C=C\C/C=C\C/C=C\C/C=C\CCCC(=O)Nc1ccc(O)cc1
Potency [7]: > 46 µM
Potency [8]: > 46 µM
outcome [9]: inactive
Potency [10]: 5.01 µM (active)
Potency [11]: 5.01 µM (active)
Potency [12]: inactive
outcome [13]: inactive
Potency [1]: inactive
Potency [2]: inactive
Potency [3]: inactive
Potency [5]: inactive

Cc1cc(OC(C)C(=O)N[C@H](C(=O)O)c2ccccc2)c2c3c(c(=O)oc2c1)CCC3 (stereo partly drawn)
Potency [1]: inactive
Potency [2]: inactive
Potency [3]: inactive
Potency [5]: 42.6 µM (active)
Potency [6]: inactive

Cc1cccc(CN2C(=O)CN=C(c3ccccc3)c3ccccc32)c1
Potency [1]: inactive
Potency [3]: inactive
activity change, negative = inhibition [5]: 15.3% [at 12.7 µM]
outcome [4]: inactive

O=[N+]([O-])c1ccc(NCc2ccccc2)c2nonc12
Potency [14]: 1.03 µM (active)
Potency [1]: inactive
Potency [2]: 8.91 µM (active)
Potency [3]: 100 µM (active)
Potency [5]: inactive
Potency [6]: 22.4 µM (active)

COc1ccc(N2C(=O)/C(=C/c3ccco3)C(=O)NC2=S)cc1
outcome [15]: inactive
outcome [16]: inactive
Potency [17]: 0.517 µM (active)
Potency [18]: 1.06 µM (active)
Potency [19]: 1.52 µM (active)
Potency [20]: 21.3 µM (active)
Potency [21]: 3.41 µM (active)
Potency [22]: 0.67 µM (active)
Potency [23]: 2.39 µM (active)
Potency [24]: 0.215 µM (active)
Potency [1]: 6.31 µM (active)
Potency [2]: inactive
activation [3]: 10.2% [at 17.1 µM, percent relative to cAMP agonist control]
activity change, negative = inhibition [5]: 33.5% [at 12.7 µM]
